Data: PubChem BioAssay (EPA / NIEHS)
Records with an inconclusive call do not appear. The source made the active and inactive calls. How the source made its calls: active means hit-call score of the fitted dose curve at least 0.9, where 1 is the maximum; inconclusive means response in the unintended direction; inactive means score below 0.9.

Tests used:
[1] = target: Luciferin 4-monooxygenase (Photinus pyralis) (UniProt P08659); assay: CCTE_Simmons_QuantiLum_inhib_2: CCTE's Firefly Luciferase Inhibition Assay, Simmons Lab (AID 2283767);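 on AC50: potency for inhibitors that lower luciferase luminescence relative to DMSO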
Outline: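 Counter-screen for nonspecific enzyme inhibition: purified firefly luciferase incubated 30 min at 37C with chemicals up to 87.5 uM final, then luminescence measured after luciferin/dATP injection; activity fitted against DMSO baseline.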

[2] = ACEA_AR_agonist_AUC_viability: ACEA Biosciences xCELLigence Real-Time Cell Analysis on Androgen Receptor Agonism for Viability (AID 2283775);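 on AC50: viability read 80 hours after compound addition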
Outline: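 Read-out is area under the impedance curve at 80 h post-dose in 22Rv1 cells, with DMSO as baseline and signal loss taken as reduced viability. Compounds ran in duplicate from 100 uM final.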

[3] = ACEA_AR_antagonist_AUC_viability: ACEA Biosciences xCELLigence Real-Time Cell Analysis on Androgen Receptor Antagonism for Viability (AID 2283776);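 further: area under impedance growth curve at 80 h after dosing as viability; hits lower the growth signal relative to DMSO meaning cytotoxicity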
Outline: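 22Rv1 human prostate cancer cells were seeded on electrode plates, monitored overnight, then exposed to eight 1:4 dilutions from 100 uM final. Impedance-based growth kinetics at 80 h gave an AUC viability endpoint normalized to DMSO.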

[4] = ACEA_ER_AUC_viability: ACEA Biosciences xCELLigence Real-Time Cell Analysis on Estrogen Receptor Agonism for Viability (AID 2283782);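 further: continuous compound exposure with impedance area under curve over 80 h; hit means loss of impedance signal meaning reduced cell growth or viability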
Outline: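 T-47D human breast cells in phenol red-free RPMI1640 with 10% charcoal-stripped FBS were dosed with an 8-point 1:4 dilution series from 100 uM top final concentration, in duplicate. Impedance-based growth was followed for 80 h; AUC analysed versus DMSO.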

[5] = target: zebrafish Estrogen Receptor (ESR1), esr1 (gene 259252) (UniProt P57717); assay: ATG_zfER1_XSP1: Attagene TRANS-FACTORIAL Multi-Species (XSP1) HepG2 Assay for zebrafish Estrogen Receptor (ESR1) (AID 2283772)
Outline: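 Transfect HepG2 with GAL4-UAS multi-reporter constructs; treat 24 h (medium carries 3 nM 6-alpha-fluorotestosterone); extract RNA, reverse-transcribe, PCR-amplify, FAM-label, digest with HpaI; resolve by capillary electrophoresis and compare against DMSO baseline.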

[6] = test system: zebrafish Estrogen Receptor (ESR2B), gene 317733; assay: ATG_zfER2b_XSP1: Attagene TRANS-FACTORIAL Multi-Species (XSP1) HepG2 Assay for zebrafish Estrogen Receptor (ESR2B) (AID 2283773)
Outline: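 HepG2 cells transiently transfected with multiple GAL4-UAS reporter units expressing chimeric zebrafish ER2b-Gal4; 24 h chemical exposure with 3 nM 6-alpha-fluorotestosterone present. Reporter mRNA measured by RT-PCR and capillary electrophoresis; gain of signal fitted versus DMSO.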

[7] = test system: frog Estrogen Receptor (ESR2), gene 100174814; assay: ATG_frER2_XSP1: Attagene TRANS-FACTORIAL Multi-Species (XSP1) HepG2 Assay for frog Estrogen Receptor (ESR2) (AID 2283774)
Outline: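 HepG2 cells transiently transfected with GAL4-UAS multiplexed reporter units expressing chimeric NR-Gal4 proteins; reporter mRNA measured 24 h after dosing by RT-PCR, FAM labeling, HpaI digestion and capillary electrophoresis. Gain-of-signal relative to DMSO; 3 nM 6-alpha-fluorotestosterone present.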

[8] = target: chicken Estrogen Receptor (ESR1), ESR1 (gene 396099) (UniProt P06212); assay: ATG_chERa_XSP1: Attagene TRANS-FACTORIAL Multi-Species (XSP1) HepG2 Assay for chicken Estrogen Receptor (ESR1) (AID 2283779)
Outline: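 HepG2 cells transiently transfected with multiplexed GAL4-UAS reporter units expressing chimeric NR-Gal4 proteins; 3 nM 6-alpha-fluorotestosterone present. Reporter mRNA measured 24 h after dosing by RT-PCR, FAM labelling, HpaI digest and capillary electrophoresis; gain of signal versus DMSO.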

[9] = target: Estrogen receptor (Homo sapiens) (UniProt P03372); assay: ATG_hERa_XSP1: Attagene TRANS-FACTORIAL Multi-Species (XSP1) HepG2 Assay for human Estrogen Receptor (ESR1) (AID 2283780)
Outline: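 HepG2 cells transiently transfected with GAL4-UAS reporter units and chimeric NR-Gal4 constructs; 24 h after dosing, reporter mRNA quantified by RT-PCR and capillary electrophoresis. Medium contained 3 nM 6-alpha-fluorotestosterone; activity fitted as gain-of-signal versus DMSO.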

[10] = test system: frog Estrogen Receptor (ESR1), gene 398734; assay: ATG_frER1_XSP1: Attagene TRANS-FACTORIAL Multi-Species (XSP1) HepG2 Assay for frog Estrogen Receptor (ESR1) (AID 2283777)
Outline: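 Read-out: fluorescent reporter mRNA via RT-PCR, HpaI digestion and capillary electrophoresis, after 24 h chemical exposure of transiently transfected human HepG2 cells expressing exogenous NR-Gal4 chimeras. DMSO served as baseline for positive-direction fitting.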

[11] = test system: zebrafish Estrogen Receptor (ESR2A), gene 317734; assay: ATG_zfER2a_XSP1: Attagene TRANS-FACTORIAL Multi-Species (XSP1) HepG2 Assay for zebrafish Estrogen Receptor (ESR2A) (AID 2283778)
Outline: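 HepG2 cells transiently transfected with multiplexed GAL4-UAS reporter units and chimeric NR-GAL4 receptors; 24 h compound exposure with 3 nM 6-alpha-fluorotestosterone present. Reporter mRNA quantified by RT-PCR and capillary electrophoresis, gain-of-signal fitted relative to DMSO.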

[12] = test system: turtle Estrogen Receptor (ESR1), gene 101933533; assay: ATG_trERa_XSP1: Attagene TRANS-FACTORIAL Multi-Species (XSP1) HepG2 Assay for turtle Estrogen Receptor (ESR1) (AID 2283781)
Outline: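 HepG2 cells transiently transfected with GAL4-UAS reporter units and chimeric NR-Gal4 constructs, dosed for 24 h with 3 nM 6-alpha-fluorotestosterone present. Reporter mRNA was quantified by RT-PCR, fluorescent labelling and capillary electrophoresis, with gain of signal fitted relative to DMSO.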

[13] = target: AR (gene 367) (UniProt P10275); assay: ACEA_AR_agonist_80hr: ACEA Biosciences xCELLigence Real-Time Cell Analysis on Androgen Receptor Agonism for Proliferation (AID 2283783);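 further: hits increase impedance growth signal above DMSO baseline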
Outline: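 22Rv1 human prostate cancer cells were seeded after preconditioning in assay medium and monitored overnight, then dosed in an eight-point 1:4 dilution series from 100 uM (≤0.5% DMSO). Impedance-based growth was read at 80 h, gain-of-signal versus DMSO.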

[14] = test system: zebrafish Androgen Receptor (AR), gene 100005148; assay: ATG_zfAR_XSP1: Attagene TRANS-FACTORIAL Multi-Species (XSP1) HepG2 Assay for zebrafish Androgen Receptor (AR) (AID 2283771)
Outline: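 HepG2 cells were transiently transfected with a zebrafish AR-GAL4 reporter system and partially stimulated with 3 nM 6-alpha-fluorotestosterone. Reporter mRNA was measured after 24 h dosing by RT-PCR with capillary electrophoresis, and gain-of-signal was fitted relative to DMSO.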

[15] = test system: chicken Androgen Receptor (AR), gene 422165; assay: ATG_chAR_XSP1: Attagene TRANS-FACTORIAL Multi-Species (XSP1) HepG2 Assay for chicken Androgen Receptor (AR) (AID 2283768)
Outline: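 HepG2 cells transiently transfected with multiplexed GAL4-UAS reporter units expressing chimeric chicken AR-Gal4; 3 nM 6-alpha-fluorotestosterone for partial AR stimulation; 24 h after dosing, reporter mRNA by RT-PCR and capillary electrophoresis, gain-of-signal versus DMSO.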

Sequence of Estrogen receptor (Homo sapiens) (P03372 whole entry, looked up, the tested form may be a part): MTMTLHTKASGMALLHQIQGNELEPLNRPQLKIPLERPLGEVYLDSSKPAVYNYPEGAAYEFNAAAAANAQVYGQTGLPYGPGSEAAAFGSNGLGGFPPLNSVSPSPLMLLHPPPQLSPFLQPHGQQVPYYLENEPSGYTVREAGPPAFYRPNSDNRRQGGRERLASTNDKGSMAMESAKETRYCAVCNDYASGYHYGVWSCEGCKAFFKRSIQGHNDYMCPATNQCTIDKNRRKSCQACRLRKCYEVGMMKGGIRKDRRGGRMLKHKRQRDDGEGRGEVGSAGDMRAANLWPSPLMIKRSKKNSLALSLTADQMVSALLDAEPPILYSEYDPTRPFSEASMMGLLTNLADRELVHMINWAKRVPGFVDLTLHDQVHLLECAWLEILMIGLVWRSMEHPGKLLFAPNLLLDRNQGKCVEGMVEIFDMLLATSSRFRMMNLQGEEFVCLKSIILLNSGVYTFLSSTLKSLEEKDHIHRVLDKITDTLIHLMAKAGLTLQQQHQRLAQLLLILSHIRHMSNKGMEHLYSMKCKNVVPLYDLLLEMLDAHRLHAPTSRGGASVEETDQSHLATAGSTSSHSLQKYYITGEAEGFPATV
Sequence of chicken Estrogen Receptor (ESR1), ESR1 (gene 396099) (P06212 whole entry, looked up, the tested form may be a part): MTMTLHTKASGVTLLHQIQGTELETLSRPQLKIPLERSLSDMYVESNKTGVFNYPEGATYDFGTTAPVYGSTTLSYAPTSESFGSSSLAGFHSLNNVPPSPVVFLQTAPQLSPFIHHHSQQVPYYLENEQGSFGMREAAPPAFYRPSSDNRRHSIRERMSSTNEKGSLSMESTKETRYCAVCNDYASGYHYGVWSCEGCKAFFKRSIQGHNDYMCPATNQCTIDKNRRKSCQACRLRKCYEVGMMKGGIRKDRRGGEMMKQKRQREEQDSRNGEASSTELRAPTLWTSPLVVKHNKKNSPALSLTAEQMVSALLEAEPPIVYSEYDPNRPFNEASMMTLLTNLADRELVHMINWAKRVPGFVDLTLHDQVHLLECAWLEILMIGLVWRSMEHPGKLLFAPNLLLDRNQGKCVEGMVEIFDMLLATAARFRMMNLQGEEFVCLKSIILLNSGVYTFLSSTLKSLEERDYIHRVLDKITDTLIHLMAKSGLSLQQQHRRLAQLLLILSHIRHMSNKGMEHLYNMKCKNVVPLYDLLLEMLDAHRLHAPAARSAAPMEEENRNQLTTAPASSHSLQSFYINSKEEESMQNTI
Sequence of Luciferin 4-monooxygenase (Photinus pyralis) (P08659 whole entry, looked up): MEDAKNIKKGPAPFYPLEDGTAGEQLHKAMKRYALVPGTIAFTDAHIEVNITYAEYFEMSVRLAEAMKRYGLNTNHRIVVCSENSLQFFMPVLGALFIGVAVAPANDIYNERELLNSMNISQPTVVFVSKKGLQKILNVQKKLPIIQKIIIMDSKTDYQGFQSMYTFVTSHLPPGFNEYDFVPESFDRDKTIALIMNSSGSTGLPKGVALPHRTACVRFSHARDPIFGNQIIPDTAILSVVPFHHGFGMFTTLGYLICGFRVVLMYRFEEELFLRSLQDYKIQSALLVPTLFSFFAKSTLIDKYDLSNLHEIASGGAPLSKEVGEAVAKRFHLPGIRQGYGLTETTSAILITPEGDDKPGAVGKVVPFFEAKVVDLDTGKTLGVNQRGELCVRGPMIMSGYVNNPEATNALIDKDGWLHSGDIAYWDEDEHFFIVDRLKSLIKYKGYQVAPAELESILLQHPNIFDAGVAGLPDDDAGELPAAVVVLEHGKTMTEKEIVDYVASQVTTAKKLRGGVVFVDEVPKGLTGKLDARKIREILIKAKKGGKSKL
Sequence of zebrafish Estrogen Receptor (ESR1), esr1 (gene 259252) (P57717 whole entry, looked up, the tested form may be a part): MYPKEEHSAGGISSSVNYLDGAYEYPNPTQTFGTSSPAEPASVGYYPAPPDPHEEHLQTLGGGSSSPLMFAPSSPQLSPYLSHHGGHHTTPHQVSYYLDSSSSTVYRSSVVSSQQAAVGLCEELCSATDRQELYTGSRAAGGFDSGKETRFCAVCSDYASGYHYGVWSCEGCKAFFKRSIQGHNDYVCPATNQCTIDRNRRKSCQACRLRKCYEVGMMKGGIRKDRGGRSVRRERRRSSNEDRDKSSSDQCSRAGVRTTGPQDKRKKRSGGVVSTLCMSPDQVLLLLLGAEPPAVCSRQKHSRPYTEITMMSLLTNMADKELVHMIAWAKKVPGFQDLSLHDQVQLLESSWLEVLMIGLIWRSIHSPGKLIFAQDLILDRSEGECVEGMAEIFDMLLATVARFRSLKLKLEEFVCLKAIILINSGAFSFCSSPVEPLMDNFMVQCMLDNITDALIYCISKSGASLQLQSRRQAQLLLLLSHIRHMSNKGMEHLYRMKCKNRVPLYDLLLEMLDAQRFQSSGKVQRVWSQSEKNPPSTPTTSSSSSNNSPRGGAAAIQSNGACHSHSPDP
Sequence of AR (gene 367) (P10275 whole entry, looked up): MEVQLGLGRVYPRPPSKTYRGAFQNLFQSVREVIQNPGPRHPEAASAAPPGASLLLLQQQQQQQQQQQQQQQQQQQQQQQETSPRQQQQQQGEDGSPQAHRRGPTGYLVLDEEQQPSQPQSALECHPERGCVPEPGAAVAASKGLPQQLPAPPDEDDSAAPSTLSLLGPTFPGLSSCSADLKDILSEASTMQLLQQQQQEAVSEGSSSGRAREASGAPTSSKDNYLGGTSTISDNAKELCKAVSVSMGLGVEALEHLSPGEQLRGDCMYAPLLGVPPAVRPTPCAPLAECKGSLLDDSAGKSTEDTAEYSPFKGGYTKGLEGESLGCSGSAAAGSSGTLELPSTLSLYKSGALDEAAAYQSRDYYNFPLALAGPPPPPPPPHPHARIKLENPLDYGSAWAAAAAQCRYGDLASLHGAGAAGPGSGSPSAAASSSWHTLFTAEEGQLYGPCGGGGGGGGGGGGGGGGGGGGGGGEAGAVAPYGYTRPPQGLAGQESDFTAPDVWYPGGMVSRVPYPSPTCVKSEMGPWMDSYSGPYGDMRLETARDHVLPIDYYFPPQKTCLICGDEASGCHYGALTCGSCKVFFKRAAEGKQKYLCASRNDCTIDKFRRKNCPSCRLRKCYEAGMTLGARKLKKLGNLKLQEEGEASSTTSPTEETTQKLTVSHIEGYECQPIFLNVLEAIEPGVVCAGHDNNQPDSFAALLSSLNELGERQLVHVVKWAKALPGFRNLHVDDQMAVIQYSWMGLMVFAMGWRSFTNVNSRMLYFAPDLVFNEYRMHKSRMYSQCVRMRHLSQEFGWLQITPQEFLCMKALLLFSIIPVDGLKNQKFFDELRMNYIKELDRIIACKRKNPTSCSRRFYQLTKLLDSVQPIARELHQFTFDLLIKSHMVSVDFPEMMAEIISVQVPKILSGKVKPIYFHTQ

**Q.** What does the source list for `COc1nn(CSP(=S)(OC)OC)c(=O)s1`?
**A.** outcome [1]: inactive; AC50 [2]: 78.7 µM (active); AC50 [3]: 92.6 µM (active); outcome [4]: inactive

**Q.** Which results are given for `CNC(=O)CSP(=S)(OC)OC`?
**A.** AC50 [1]: 34.2 µM (active); outcome [3]: inactive

**Q.** What does the source list for `CCCN(CCOc1c(Cl)cc(Cl)cc1Cl)C(=O)n1ccnc1`?
**A.** outcome [1]: inactive; outcome [5]: inactive; outcome [6]: inactive; outcome [7]: inactive; AC50 [2]: 37.3 µM (active); AC50 [3]: 57.1 µM (active); outcome [8]: inactive; AC50 [4]: 74.9 µM (active)

**Q.** With `COP(=S)(OC)Oc1ccc([N+](=O)[O-])cc1` as the compound, how does the outcome [1] read?
**A.** inactive

**Q.** And the outcome [3]?
**A.** inactive

**Q.** And the outcome [4]?
**A.** inactive

**Q.** With `CCOCN(C(=O)CCl)c1c(C)cccc1CC` as the compound, how does the AC50 [6] read?
**A.** 29.5 µM (active)

**Q.** What about the AC50 [7] of the same compound?
**A.** 77.1 µM (active)

**Q.** And the AC50 [2]?
**A.** 50 µM (active)

**Q.** And the AC50 [3]?
**A.** 40.9 µM (active)

**Q.** And the outcome [8]?
**A.** inactive

**Q.** What about the outcome [9] of the same compound?
**A.** inactive

**Q.** And the AC50 [4]?
**A.** 79.5 µM (active)

**Q.** Which outcome [1] does the source give for `Oc1ccc(Cl)cc1Cc1ccccc1` here?
**A.** inactive

**Q.** What about the outcome [5] of the same compound?
**A.** inactive

**Q.** What about the AC50 [6] of the same compound?
**A.** 3.36 µM (active)

**Q.** What about the AC50 [7] of the same compound?
**A.** 2.69 µM (active)

**Q.** What about the AC50 [2] of the same compound?
**A.** 18.2 µM (active)

**Q.** And the AC50 [3]?
**A.** 13.8 µM (active)

**Q.** And the AC50 [10]?
**A.** 2.63 µM (active)

**Q.** And the outcome [11]?
**A.** inactive

**Q.** What about the outcome [8] of the same compound?
**A.** inactive

**Q.** And the AC50 [12]?
**A.** 2.74 µM (active)

**Q.** And the AC50 [4]?
**A.** 18.3 µM (active) [middle of 9 runs]

**Q.** What about the outcome [13] of the same compound?
**A.** inactive

**Q.** Which AC50 [1] does the source give for `CN1CSC(=S)N(C)C1` here?
**A.** 40.5 µM (active)

**Q.** What about the AC50 [2] of the same compound?
**A.** 50 µM (active)

**Q.** What about the AC50 [3] of the same compound?
**A.** 31.5 µM (active)

**Q.** What about the AC50 [4] of the same compound?
**A.** 39.7 µM (active)

**Q.** Which results are given for `CC1(c2ccc(Oc3ccccc3)cc2)OC(=O)N(Nc2ccccc2)C1=O` (stereo unspecified)?
**A.** outcome [1]: inactive; AC50 [2]: 1.01 µM (active); AC50 [3]: 0.883 µM (active); AC50 [4]: 45.8 µM (active)

**Q.** For `O=S1OCC2C(CO1)C1(Cl)C(Cl)=C(Cl)C2(Cl)C1(Cl)Cl` (stereo unspecified), which outcome [14] is on record?
**A.** inactive

**Q.** What about the AC50 [6] of the same compound?
**A.** 4.8 µM (active)

**Q.** What about the AC50 [7] of the same compound?
**A.** 10 µM (active)

**Q.** What about the AC50 [2] of the same compound?
**A.** 23.1 µM (active)

**Q.** And the AC50 [3]?
**A.** 17.2 µM (active)

**Q.** And the outcome [10]?
**A.** inactive

**Q.** And the outcome [8]?
**A.** inactive

**Q.** And the AC50 [9]?
**A.** 1.98 µM (active)

**Q.** And the AC50 [12]?
**A.** 1.98 µM (active)

**Q.** And the AC50 [4]?
**A.** 71.8 µM (active)

**Q.** And the outcome [13]?
**A.** inactive

**Q.** For `CNC(=O)Oc1cccc(N=CN(C)C)c1`, which outcome [1] is on record?
**A.** inactive

**Q.** And the outcome [2]?
**A.** inactive

**Q.** What about the outcome [3] of the same compound?
**A.** inactive

**Q.** What about the AC50 [4] of the same compound?
**A.** 50.5 µM (active)

**Q.** For `CC1(C)C(C=C(Cl)Cl)C1C(=O)OC(C#N)c1ccc(F)c(Oc2ccccc2)c1` (stereo unspecified), which outcome [15] is on record?
**A.** inactive

**Q.** And the outcome [14]?
**A.** inactive

**Q.** What about the AC50 [6] of the same compound?
**A.** 35.5 µM (active)

**Q.** What about the AC50 [7] of the same compound?
**A.** 27 µM (active)

**Q.** What about the AC50 [2] of the same compound?
**A.** 67.2 µM (active)

**Q.** What about the AC50 [3] of the same compound?
**A.** 30.1 µM (active)

**Q.** What about the AC50 [10] of the same compound?
**A.** 13.9 µM (active)

**Q.** And the outcome [11]?
**A.** inactive

**Q.** What about the AC50 [8] of the same compound?
**A.** 27.5 µM (active)

**Q.** And the outcome [9]?
**A.** inactive

**Q.** And the AC50 [12]?
**A.** 27.5 µM (active)

**Q.** And the AC50 [4]?
**A.** 74.3 µM (active)
